Results: ChEMBL document CHEMBL3988442, “University of Dundee, Small-Polar-MMV Screening Library” (2021)

Target: Shiga toxin 2 (Escherichia coli O157:H7) (UniProt P09385+P09386)
Assay: E. coli 0.157:H7 Shiga Toxin SOP - stx2 screening assay
Format: functional
Parameters: scale not given: direction of the effect not stated beside the values
Conditions: 30 µM

Going from `Cc1nccn1C1CCCN(C(=O)c2ccc3c(c2)NC(=O)CO3)C1` (stereo not given) to `Cc1ccc(CC(=O)N2CCCC(c3nc(C)cs3)C2)cn1` (stereo not given), the Percent Effect falls from 24.5% to 7.66%.

Going from `O=C(c1ccncc1)N1CCC(c2nc(O)cc(-c3ccncc3)n2)C1` (stereo not given) to `CN(C)C(=O)CO[C@H]1CN(Cc2ccc(F)cc2)[C@@H]2CCCO[C@H]12`, the Percent Effect falls from 1.62% to -22%.

First: O=C(NCCCNc1ccccc1)c1scnc1Cl
Second: Cc1nc(C)c(C(=O)NCCNC(=O)Cc2cccc(F)c2)s1
The Percent Effect of the first is lower: -10.4% for the first, 6.14% for the second.

Going from `Cc1ccc(CN(C)C(=O)CN2CCOC(Cn3cncn3)C2)o1` (stereo not given) to `Cc1ccc(CC(=O)N2CSCC2C(=O)N(C)Cc2ccco2)o1` (stereo not given), the Percent Effect rises from -9.96% to 12%.

First: O=C(Cc1ccc2c(c1)OCCO2)NC1CCN(CC(F)F)CC1
Second: Cc1cc(CN2CCN(C(=O)c3sccc3C3CC3)CC2)on1
The Percent Effect of the first is lower: 11% for the first, 27% for the second.

First: O=C(Cc1ccccn1)N1CCC2(CC1)CC(Oc1ccccn1)CO2 (stereo not given)
Second: CS(=O)(=O)N1CCCN(C(=O)c2ccc(Cn3ccccc3=O)o2)CC1
The Percent Effect of the first is lower: -3.37% for the first, 25% for the second.

Compared with `CN(C)c1ncnc2c1CCN(CC1CCOC1)CC2` (stereo not given), `Cc1cc(NC(=O)CCN(CC2CCOC2)C2CC2)no1` (stereo not given) is higher in Percent Effect: -26.9% for the first, -16.3% for the second.

Compared with `CN(CCc1cccs1)C1CCCN(Cc2noc(C3CC3)n2)C1` (stereo not given), `Cn1cc(NC(=O)N2CCC(CN3CCCC3)CC2)ccc1=O` is lower in Percent Effect: 16.2% for the first, -22.6% for the second.

Compared with `CCc1ncc2c(n1)CN(Cc1nc(C)c(C)o1)CC2`, `COCCN1CCC(NCc2ccc(C#N)cc2)C1` (stereo not given) is lower in Percent Effect: -23.6% for the first, -49.3% for the second.

Compared with `CC(=O)N1CCC2(CC1)COCCN2CCN(C)C`, `CSCC(C)(O)CNC(=O)c1ccc(Br)cc1C` (stereo not given) is lower in Percent Effect: 1.75% for the first, -16% for the second.
